# According to PubChem BioAssay (NCATS):
# Records with an inconclusive call do not appear. Unmarked numbers belong to inactive results. Calls of active or inactive are those of the source. Unless noted, the call rests on the fitted dose curve; in most records, active means well fitted curve in the direction sought with a large enough effect; inconclusive means small, poorly fitted or top-dose-only effect, or another doubt; inactive means no such curve, though single readings can be large; an effect the other way counts as inactive or inconclusive.
# Experiment: Cell Viability qHTS for small molecule stabilizers of the endoplasmic reticulum resident proteome (AID 1508629);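 further: human SH-SY5Y neuroblastoma cells carrying the GLuc-SERCaMP reporter; compound exposure about 46 h in total before the viability read; on the % scale 0 is the no-effect control and ±100 the full control effect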
# Details: cell viability counter-screen, 100 nM thapsigargin for final 4 h
row,SMILES,max response
1,C=CCN1CCc2nc(N)sc2CC1,-7.52%
2,CN1CCC(OC(c2ccccc2)c2ccccc2)CC1,7.61%
3,CC(C)(Cc1c[nH]c2ccccc12)NCC(O)COc1ccccc1C#N (centres undefined),-6.12%
4,CCOc1cc(OCC)c(C(=O)CCC(=O)O)cc1OCC,24.8%
5,CN(CCCN1c2ccccc2CCc2ccccc21)CC(=O)c1ccc(Cl)cc1,24.4%

# Experiment: Primary qHTS for small molecule stabilizers of the endoplasmic reticulum resident proteome: Secreted ER Calcium Modulated Protein (SERCaMP) assay (AID 1508630); further: on the % scale 0 is the no-effect control and ±100 the full control effect
# Details: SH-SY5Y GLuc-SERCaMP (Gaussia luciferase released on ER calcium loss) secretion, thapsigargin, luminescence; series mostly up to 38.4 µM; activity change, negative = inhibition: at the top concentration
# Outline: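 The SH-SY5Y reporter protocol was run at 3 concentrations up to 38.3 uM (primary) or 11 concentrations (follow-up): 16 h compound, 100 nM thapsigargin for 4 h, then extracellular luciferase luminescence.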
row,SMILES,"activity change, negative = inhibition"
1,CCN1/C(=C/C=C/c2sc3ccccc3[n+]2CC)Sc2ccccc21,8.44% [at 21.6 µM]
2,CC(=O)OCC1=C(C(=O)O)N2C(=O)[C@@H](NC(=O)CSc3ccncc3)[C@H]2SC1,-25%
3,C=CCN1CCc2nc(N)sc2CC1,-20.8%
4,CCOC(=O)Nc1ccc2c(c1)N(C(=O)CCN1CCOCC1)c1ccccc1S2,6.13%
5,COc1cc(N)c(Cl)cc1C(=O)NC1CCN(Cc2ccccc2)CC1,-0.546%
6,O=S(c1cc(Cl)cc(Cl)c1O)c1cc(Cl)cc(Cl)c1O,-25.4%
7,CCN1CCCC(OC(=O)C(c2ccccc2)c2ccccc2)C1 (centres undefined),-7.65%
8,CC(=O)NC(=O)c1ccccc1O,-25%
9,Cc1nc(-c2ccc(Cl)cc2)oc1COC(C)(C)C(=O)O,-22.7%
10,O=C1C(CCS(=O)c2ccccc2)C(=O)N(c2ccccc2)N1c1ccccc1 (centres undefined),2.75%
11,CC(C)[N+](C)(C)CC(O)COc1cccc2ccccc12 (centres undefined),-15.3%
12,CC(C)(Cc1c[nH]c2ccccc12)NCC(O)COc1ccccc1C#N (centres undefined),172%
13,CN1CCN(c2c(F)cc3c(=O)c(C(=O)O)cn4c3c2SCC4)CC1,2.68%
14,Nc1nc(-c2ccccc2)c(Br)c(=O)[nH]1,-19.6%
15,N#C/C(=C1\SCC(c2ccccc2Cl)S1)n1ccnc1 (centres undefined),-4.29%
16,CO[C@]12C[C@@H](COC(=O)c3cncc(Br)c3)CN(C)[C@@H]1Cc1cn(C)c3cccc2c13,-8.83%
17,COc1cc(C(=S)N2CCOCC2)ccc1O,-7.77%

row,SMILES,"activity change, negative = inhibition"
1,CC(C)(C)NCC(O)COc1cccc2c1C[C@H](O)[C@H](O)C2 (some centres undefined),-13.7%
2,CCOC(=O)c1c(N)sc2c1CCN(Cc1ccccc1)C2,2.39%
3,CCCCOC(=O)CC(CC(=O)OCCCC)(OC(C)=O)C(=O)OCCCC,12%
4,CC(C)Cn1cnc2c1c(=O)n(C)c(=O)n2C,-13.7%
5,CCC1NC(=O)c2cc(S(N)(=O)=O)c(Cl)cc2N1 (centres undefined),-24.8%
6,C#C[C@]1(O)CC[C@H]2[C@@H]3CCC4=Cc5oncc5C[C@]4(C)[C@H]3CC[C@@]21C,-5.27%
7,CCc1cc(Cl)c(OC)c(C(=O)NC[C@@H]2CCCN2CC)c1O,23.1%
8,CC(=C(CCOC(=O)C(C)C)SSC(CCOC(=O)C(C)C)=C(C)N(C=O)Cc1cnc(C)nc1N)N(C=O)Cc1cnc(C)nc1N,-14.3%
9,NCc1ccccc1Sc1ccccc1CO,-5.48%
10,NC(=O)c1ccccc1O,-17.9%
11,COc1cc(O)c(C(=O)c2ccccc2)cc1S(=O)(=O)O,-19.2%
12,O=C1C(=O)c2ccccc2C(O)=C1C1CCC(c2ccc(Cl)cc2)CC1 (centres undefined),-4.02%
13,NCCNc1cccc2ccccc12,-11.2%
14,COc1ccc(S(=O)(=O)N2c3ccc(Cl)cc3[C@@](O)(c3ccccc3Cl)[C@H]2C(=O)N2CCC[C@@H]2C(N)=O)cc1OC,2.73%
15,NS(=O)(=O)Cc1noc2ccccc12,-29.7%
16,NC(=O)C1(N2CCCCC2)CCN(CCCC(=O)c2ccc(F)cc2)CC1,8%

# Experiment: A High-Content qHTS Against Drug Library for the Identification of Small Molecules that Inhibit DYT1 Early Onset Primary Dystonia-Associated Cell Pathology (AID 1645839; calls by dose curve; further: potency means the concentration at half of the fitted maximal effect)
# Details: HEK293 Flp-In EGFP-delE TorsinA, punctate imaging, 48 h; series mostly up to 46.1 µM; % pathology change, negative = correction: at the top concentration
# Outline: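 Induced EGFP-delE TorsinA cells are imaged after 48 h of compound treatment. Punctate fusion-protein distribution gives the %pathology value, while nuclei counts flag toxicity. Wild-type EGFP-hTOR1A cells define the normal pattern.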
SMILES,Potency,"% pathology change, negative = correction"
CCN1/C(=C/C=C/c2sc3ccccc3[n+]2CC)Sc2ccccc21,11.2 µM (active),
CC(=O)OCC1=C(C(=O)O)N2C(=O)[C@@H](NC(=O)CSc3ccncc3)[C@H]2SC1,,4.32%
C=CCN1CCc2nc(N)sc2CC1,,1.99%
CCOC(=O)Nc1ccc2c(c1)N(C(=O)CCN1CCOCC1)c1ccccc1S2,,-29.3%
COc1cc(N)c(Cl)cc1C(=O)NC1CCN(Cc2ccccc2)CC1,,4.8%
CCN1CCCC(OC(=O)C(c2ccccc2)c2ccccc2)C1 (centres undefined),,8.69%
CC(=O)NC(=O)c1ccccc1O,,3.27%
Cc1nc(-c2ccc(Cl)cc2)oc1COC(C)(C)C(=O)O,,17%
O=C1C(CCS(=O)c2ccccc2)C(=O)N(c2ccccc2)N1c1ccccc1 (centres undefined),,3.92%
CC(C)[N+](C)(C)CC(O)COc1cccc2ccccc12 (centres undefined),,5.4%
CN1CCN(c2c(F)cc3c(=O)c(C(=O)O)cn4c3c2SCC4)CC1,,-2.47%
Nc1nc(-c2ccccc2)c(Br)c(=O)[nH]1,,17.4%
N#C/C(=C1\SCC(c2ccccc2Cl)S1)n1ccnc1 (centres undefined),,-6.14%
CO[C@]12C[C@@H](COC(=O)c3cncc(Br)c3)CN(C)[C@@H]1Cc1cn(C)c3cccc2c13,,-9.81%
COc1cc(C(=S)N2CCOCC2)ccc1O,,7.02%
CC(C)(C)NCC(O)COc1cccc2c1C[C@H](O)[C@H](O)C2 (some centres undefined),,20.8%

SMILES,Potency,"% pathology change, negative = correction"
CCOC(=O)c1c(N)sc2c1CCN(Cc1ccccc1)C2,,1.43%
CCCCOC(=O)CC(CC(=O)OCCCC)(OC(C)=O)C(=O)OCCCC,,-11.3%
CC(C)Cn1cnc2c1c(=O)n(C)c(=O)n2C,,12.4%
CCC1NC(=O)c2cc(S(N)(=O)=O)c(Cl)cc2N1 (centres undefined),,0.37%
CCOc1cc(OCC)c(C(=O)CCC(=O)O)cc1OCC,,8.12%
CCc1cc(Cl)c(OC)c(C(=O)NC[C@@H]2CCCN2CC)c1O,,-20%
CC(=C(CCOC(=O)C(C)C)SSC(CCOC(=O)C(C)C)=C(C)N(C=O)Cc1cnc(C)nc1N)N(C=O)Cc1cnc(C)nc1N,,5.05%
NCc1ccccc1Sc1ccccc1CO,,-2.05%
NC(=O)c1ccccc1O,,2.78%
COc1cc(O)c(C(=O)c2ccccc2)cc1S(=O)(=O)O,,-5.61%
O=C1C(=O)c2ccccc2C(O)=C1C1CCC(c2ccc(Cl)cc2)CC1 (centres undefined),,-1.19%
NCCNc1cccc2ccccc12,,-21.2%
COc1ccc(S(=O)(=O)N2c3ccc(Cl)cc3[C@@](O)(c3ccccc3Cl)[C@H]2C(=O)N2CCC[C@@H]2C(N)=O)cc1OC,,-12.3%
NS(=O)(=O)Cc1noc2ccccc12,,15.7%
NC(=O)C1(N2CCCCC2)CCN(CCCC(=O)c2ccc(F)cc2)CC1,,5.3%
